Results on 22 molecules are retold here after PubChem BioAssay.

A short description of this assay: inhibitors of mitochondrial cytochrome c release, biochemical, purified mitochondria (AID 1603).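 Note: mouse liver mitochondria challenged with calcium chloride; signal normalized to the plate average as 100%.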 To be noted: stronger effect = lower value.
Consider `N=c1nc(N2CCCCC2)cc(N)n1O`, for which the cytochrome c release ratio came out at 1.17.

For the molecule `CC(C)NCC(O)COc1cccc2[nH]ccc12` (configuration not stated), the cytochrome c release ratio was found to be 0.95.

As to `CCn1cc(C(=O)O)c(=O)c2ccc(C)nc21`, the cytochrome c release ratio amounted to 0.84.

For `CN(C)C(=O)C(CCN1CCC(O)(c2ccc(Cl)cc2)CC1)(c1ccccc1)c1ccccc1`, the cytochrome c release ratio amounted to 0.99.

Take `Cc1cc(NS(=O)(=O)c2ccc(N)cc2)no1`: the cytochrome c release ratio came out at 0.69.

Take `CCCC(CCC)C(=O)O`: the cytochrome c release ratio was determined as 0.86.

Regarding `O=C1CN(/N=C/c2ccc([N+](=O)[O-])o2)C(=O)N1`, the cytochrome c release ratio turned out to be 0.76.

`COc1cc(Cc2cnc(N)nc2N)cc(OC)c1OC`: the cytochrome c release ratio stood at 0.82.

`COC(=O)C1=C(C)NC(C)=C(C(=O)OCCN(C)Cc2ccccc2)C1c1cccc([N+](=O)[O-])c1` (configuration not stated): the cytochrome c release ratio was 1.07.

On to `O=C(CCCN1CCC(O)(c2ccc(Cl)cc2)CC1)c1ccc(F)cc1`, for which the cytochrome c release ratio was 1.55.

With `CC12CCC(CC1)C(C)(C)O2`, the cytochrome c release ratio turned out to be 0.96.

As for `CC(C)(C)NCC(O)c1ccc(O)c(CO)c1` (configuration not stated), the cytochrome c release ratio amounted to 3.64.

`COc1ccc2cc([C@H](C)C(=O)O)ccc2c1`: the cytochrome c release ratio is 0.95.

In the case of `COc1c2occc2cc2ccc(=O)oc12`, the cytochrome c release ratio is 2.13.

Consider `CN/C(=C\[N+](=O)[O-])NCCSCc1ccc(CN(C)C)o1`, for which the cytochrome c release ratio came out at 0.8.

For the molecule `CNCCCN1c2ccccc2CCc2ccccc21`, the cytochrome c release ratio came out at 1.05.

With `CN1C(=O)CC[C@H]1c1cccnc1`, the cytochrome c release ratio was 0.78.

As to `CCCC(=O)Nc1ccc(OCC(O)CNC(C)C)c(C(C)=O)c1` (configuration not stated), the cytochrome c release ratio was 0.94.

`CC(C)OC(=O)C(C)(C)Oc1ccc(C(=O)c2ccc(Cl)cc2)cc1`: the cytochrome c release ratio came out at 1.27.

Turning to `CC(C(=O)O)c1cccc(C(=O)c2ccccc2)c1` (configuration not stated), the cytochrome c release ratio worked out at 1.12.

Regarding `CN1CCN(C2=Nc3cc(Cl)ccc3Nc3ccccc32)CC1`, the cytochrome c release ratio is 1.52.

On to `COC(=O)C1=C(C)NC(C)=C(C(=O)OC)C1c1ccccc1[N+](=O)[O-]`, for which the cytochrome c release ratio worked out at 0.98.
